{"source": "PubChem BioAssay (NCI)", "note": "Several values for one entry are separate records, joined by “and”; a condition that tells them apart may be missing. Equal entries are not always repeated. This is part of a sample that, as a whole, favours compounds with a hit. Of some 83,000 tested, about 20% had one in any assay.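 Growth was measured after 48 h exposure to one concentration of compound in 96-well plates. Values under 10 count as active.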 Activity calls are given as the source filed them. Where a SMILES comes first, the peptide text is derived from it. [ ]: non-standard residue; d: D form. ξ: configuration not given here. ξV = CC(C)C(N)C(=O)O"}
{"test_system": "RXF 393 renal", "assay": "NCI-60 one-dose screen, 48 h (100 = growth as untreated, 0 = no growth, -100 = all killed)", "conditions": "10 µM unless noted"}
{"smiles": "NNc1ccc2ccccc2c1", "growth": "122% (inactive) and 98.9% (inactive)"}
{"smiles": "NC1=C(Cl)C(=O)c2ccccc2C1=O", "growth": "103% (inactive)"}
{"smiles": "Nc1ccc2cc3ccc(N)cc3nc2c1", "growth": "127% (inactive) and 8.54% (active)"}
{"smiles": "CO[C@H](C(=O)[C@@H](O)[C@@H](C)O)[C@@H]1Cc2cc3cc(OC4CC(OC5CC(O)C(O)C(C)O5)C(O)C(C)O4)c(C)c(O)c3c(O)c2C(=O)[C@H]1OC1CC(OC2CC(OC3CC(C)(O)C(O)C(C)O3)C(O)C(C)O2)C(O)C(C)O1", "note": "(some centres undefined)", "growth": "5.86% (active)"}
{"smiles": "CCC(C)(C)c1cc(O)c(C(C)(C)CC)cc1O", "growth": "32.5% (inactive)"}
{"smiles": "Cc1cc(NS(=O)(=O)c2ccc(N=Nc3cc(N=Nc4ccc(S(=O)(=O)Nc5cc(C)nc(C)n5)cc4)c4c(NC(=O)C(Cl)Cl)cccc4c3OC(=O)C(Cl)Cl)cc2)nc(C)n1", "note": "(tested in a mixture with another compound)", "growth": "110% (inactive) and 93% (inactive)"}
{"smiles": "O=C(Nc1ccc(C(=O)O)c(O)c1)c1ccccc1", "growth": "112% (inactive) and 107% (inactive)"}
{"smiles": "CC(=O)Nc1cc(C)ccc1C", "growth": "105% (inactive)"}
{"smiles": "CCCCCCCCCCCCCCCCCCOCC(COP(=O)([O-])OCC[N+](C)(C)C)OC", "note": "(centres undefined)", "growth": "47.2% (inactive)"}
{"smiles": "CCCC1CCC(=C2C(=O)CCC2=O)O1", "note": "(centres undefined)", "growth": "103% (inactive) and 97.7% (inactive)"}
{"smiles": "COC(=O)C1C(O)C(C)C(O)C(C)C=C(C)C2=C3C(=C(C)C(=O)c4c(O)c(c(C)c(OC(C)=O)c43)NC(=O)C(C)=C/C=C\\C(C)C(O)C(C)C1O)OCO2", "note": "(centres undefined)", "growth": "125% (inactive)"}
{"smiles": "CCCCCCCCCCSC(=N)N", "growth": "46.1% (inactive)"}
{"smiles": "CS(=O)(=O)OC1CC(n2ccc(=O)[nH]c2=O)OC1COC(c1ccccc1)(c1ccccc1)c1ccccc1", "note": "(centres undefined)", "growth": "105% (inactive)"}
{"smiles": "Clc1cc(Cl)c(Cl)nn1", "growth": "122% (inactive)"}
{"smiles": "OCC(O)C(O)C(O)C(/C=N/Nc1ccccc1)=N/Nc1ccccc1", "note": "(centres undefined)", "growth": "86.7% (inactive)"}
{"smiles": "CSC1SCC2C(=O)N(C)C(C(C)C)C(=O)OCC(NC(=O)c3cnc4ccccc4n3)C(=O)NC(C)C(=O)N(C)C1C(=O)N(C)C(C(C)C)C(=O)OCC(NC(=O)c1cnc3ccccc3n1)C(=O)NC(C)C(=O)N2C", "note": "(centres undefined)", "growth": "-0.0463% (active)"}
{"smiles": "COc1cccc2c1C(=O)c1c(O)c3c(c(O)c1C2=O)C[C@@](O)(C(C)=O)C[C@@H]3OC1CC(N)C(O)C(C)O1", "note": "(some centres undefined)", "growth": "-46.9% (active)"}
{"smiles": "CCCCCCCCCCCC[N+](C)(C)Cc1ccccc1", "growth": "-38.7% (active)"}
{"smiles": "CC(=O)OCC(OC(C)=O)C(OC(C)=O)C(OC(C)=O)C(OC(C)=O)C(/C=N/Nc1ccccc1)=N/Nc1ccccc1", "note": "(centres undefined)", "growth": "77% (inactive)"}
{"smiles": "Clc1ccc(/C=C/c2ccccn2)c(Cl)c1", "growth": "108% (inactive)"}
{"smiles": "CC(C)(C)CC(C)(C)c1ccc(OCCO)cc1", "growth": "119% (inactive)"}
{"smiles": "CCCCCCCCCCCCSC(=NC)NC", "growth": "40.9% (inactive) and 70.6% (inactive)"}
{"smiles": "O=C1NC(=O)c2cc([N+](=O)[O-])ccc21", "growth": "108% (inactive)"}
{"smiles": "O=C(/C=C/c1ccccn1)c1ccccc1", "growth": "90.6% (inactive)"}
{"smiles": "CC(C)C(NC(=O)CN)C(=O)O", "note": "(centres undefined) (H-Gly-[ξV]-OH)", "growth": "104% (inactive) and 108% (inactive)"}
{"smiles": "CCN(CC)c1ccc(NC(C(=O)c2ccccc2)c2ccccc2)cc1", "note": "(centres undefined)", "growth": "4.61% (active)"}
{"test_system": "SF-268 CNS", "assay": "NCI-60 one-dose screen, 48 h (100 = growth as untreated, 0 = no growth, -100 = all killed)", "conditions": "10 µM"}
{"smiles": "NNc1ccc2ccccc2c1", "growth": "75.8% (inactive) and 96.8% (inactive)"}
{"smiles": "NC1=C(Cl)C(=O)c2ccccc2C1=O", "growth": "71.7% (inactive)"}
{"smiles": "Nc1ccc2cc3ccc(N)cc3nc2c1", "growth": "115% (inactive) and 18.5% (inactive)"}
{"smiles": "CO[C@H](C(=O)[C@@H](O)[C@@H](C)O)[C@@H]1Cc2cc3cc(OC4CC(OC5CC(O)C(O)C(C)O5)C(O)C(C)O4)c(C)c(O)c3c(O)c2C(=O)[C@H]1OC1CC(OC2CC(OC3CC(C)(O)C(O)C(C)O3)C(O)C(C)O2)C(O)C(C)O1", "note": "(some centres undefined)", "growth": "12.3% (inactive)"}
{"smiles": "CCC(C)(C)c1cc(O)c(C(C)(C)CC)cc1O", "growth": "43.3% (inactive)"}
{"smiles": "Cc1cc(NS(=O)(=O)c2ccc(N=Nc3cc(N=Nc4ccc(S(=O)(=O)Nc5cc(C)nc(C)n5)cc4)c4c(NC(=O)C(Cl)Cl)cccc4c3OC(=O)C(Cl)Cl)cc2)nc(C)n1", "note": "(tested in a mixture with another compound)", "growth": "108% (inactive) and 115% (inactive)"}
{"smiles": "O=C(Nc1ccc(C(=O)O)c(O)c1)c1ccccc1", "growth": "108% (inactive) and 121% (inactive)"}
{"smiles": "CC(=O)Nc1cc(C)ccc1C", "growth": "101% (inactive)"}
{"smiles": "CCCCCCCCCCCCCCCCCCOCC(COP(=O)([O-])OCC[N+](C)(C)C)OC", "note": "(centres undefined)", "growth": "79.6% (inactive)"}
{"smiles": "CCCC1CCC(=C2C(=O)CCC2=O)O1", "note": "(centres undefined)", "growth": "100% (inactive) and 107% (inactive)"}
{"smiles": "COC(=O)C1C(O)C(C)C(O)C(C)C=C(C)C2=C3C(=C(C)C(=O)c4c(O)c(c(C)c(OC(C)=O)c43)NC(=O)C(C)=C/C=C\\C(C)C(O)C(C)C1O)OCO2", "note": "(centres undefined)", "growth": "112% (inactive)"}
{"smiles": "CCCCCCCCCCSC(=N)N", "growth": "73.9% (inactive)"}
{"smiles": "CS(=O)(=O)OC1CC(n2ccc(=O)[nH]c2=O)OC1COC(c1ccccc1)(c1ccccc1)c1ccccc1", "note": "(centres undefined)", "growth": "103% (inactive)"}
{"smiles": "Clc1cc(Cl)c(Cl)nn1", "growth": "101% (inactive)"}
{"smiles": "OCC(O)C(O)C(O)C(/C=N/Nc1ccccc1)=N/Nc1ccccc1", "note": "(centres undefined)", "growth": "75.5% (inactive)"}
{"smiles": "CSC1SCC2C(=O)N(C)C(C(C)C)C(=O)OCC(NC(=O)c3cnc4ccccc4n3)C(=O)NC(C)C(=O)N(C)C1C(=O)N(C)C(C(C)C)C(=O)OCC(NC(=O)c1cnc3ccccc3n1)C(=O)NC(C)C(=O)N2C", "note": "(centres undefined)", "growth": "-2.43% (active)"}
{"smiles": "COc1cccc2c1C(=O)c1c(O)c3c(c(O)c1C2=O)C[C@@](O)(C(C)=O)C[C@@H]3OC1CC(N)C(O)C(C)O1", "note": "(some centres undefined)", "growth": "-14.5% (active)"}
{"smiles": "CCCCCCCCCCCC[N+](C)(C)Cc1ccccc1", "growth": "8.3% (active)"}
{"smiles": "CC(=O)OCC(OC(C)=O)C(OC(C)=O)C(OC(C)=O)C(OC(C)=O)C(/C=N/Nc1ccccc1)=N/Nc1ccccc1", "note": "(centres undefined)", "growth": "71.5% (inactive)"}
{"smiles": "Clc1ccc(/C=C/c2ccccn2)c(Cl)c1", "growth": "99% (inactive)"}
{"smiles": "CC(C)(C)CC(C)(C)c1ccc(OCCO)cc1", "growth": "108% (inactive)"}
{"smiles": "COc1cccc2c1C(=O)c1c(O)c3c(c(O)c1C2=O)C[C@@](O)(C(=O)CO)C[C@@H]3OC1CC(N)C(O)C(C)O1", "note": "(some centres undefined)", "growth": "-4.32% (active)"}
{"smiles": "CCCCCCCCCCCCSC(=NC)NC", "growth": "40.9% (inactive) and 74.9% (inactive)"}
{"smiles": "O=C1NC(=O)c2cc([N+](=O)[O-])ccc21", "growth": "106% (inactive)"}
{"smiles": "O=C(/C=C/c1ccccn1)c1ccccc1", "growth": "85.4% (inactive)"}
{"smiles": "O=c1ccn(C2CC(O)C(COC(c3ccccc3)(c3ccccc3)c3ccccc3)O2)c(=O)[nH]1", "note": "(centres undefined)", "growth": "83% (inactive)"}
{"smiles": "CC(C)C(NC(=O)CN)C(=O)O", "note": "(centres undefined) (H-Gly-[ξV]-OH)", "growth": "104% (inactive) and 101% (inactive)"}
{"smiles": "CCN(CC)c1ccc(NC(C(=O)c2ccccc2)c2ccccc2)cc1", "note": "(centres undefined)", "growth": "-22.8% (active)"}
